These results are taken from PubChem BioAssay (NCI).

The nature of the assay: NCI Yeast Anticancer Drug Screen. Data for the rad50 strain (AID 155).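 Also: 0% = growth of vehicle-only cultures of the same strain.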 The following applies: S. cerevisiae rad50 strain growth inhibition, stronger effect = higher value. As to the method: Growth inhibition of yeast strains with defined genetic alterations is measured as a screen for potential anti-cancer activity. Selected strains with alterations in DNA damage repair or cell cycle control were exposed to compounds and growth inhibition was measured relative to vehicle treated controls. The strain used in this assay is rad50

[1] abbreviates: at 5.0 µM (retest, dose inferred, filed as 0.5).
Setting [2] is: at 50.0 µM (retest, dose inferred, filed as 5.0).

SMILES strings stand for the structures. The panel holds about 79,000 compounds, 15% with a hit somewhere; the sample as a whole holds those more often. Active and inactive are the calls of the source. Rule as the data show it: active = growth inhibition above about 70%; inactive = the rest.

On to `CCCCCCCCCCCCCCC(O)C(=O)O` (configuration not stated), for which the growth inhibition runs as follows: under setting [1], -6% (inactive); under setting [2], -27% (inactive); (at 50.0 µM) 68.7% (inactive).

Regarding `O=C(Nc1c(Cl)cccc1Cl)Oc1c(Br)cc(Br)cc1Br`, the growth inhibition is 77% (active) under setting [1], 96% (active) under setting [2] and 90.3% (active) (at 50.0 µM).

As to `O=C1c2ccccc2C2N1CCCN2C(=O)c1sc2ccccc2c1Cl` (configuration not stated), the growth inhibition runs as follows: under setting [1], 49% (inactive); under setting [2], 98% (active); (at 50.0 µM) 90% (active).

As to `COC(=O)C1=C(/C=C/C(C)=O)NC(C)=C(C(=O)OC(C)C)C1c1ccccc1Cl` (configuration not stated), the growth inhibition is 40% (inactive) under setting [1], 95% (active) under setting [2] and 49.3% (inactive) (at 50.0 µM).

For the compound `CCCC(C)c1ccc(O)cc1` (configuration not stated), the growth inhibition under setting [1] is 6% (inactive), the growth inhibition under setting [2] is 13% (inactive) and the growth inhibition (at 50.0 µM) is 57.4% (inactive).

For `CCCCCCCCN(CCCCCCCC)CC(O)c1ccc2cc3c(nc2c1)CCCC3` (configuration not stated), the growth inhibition runs as follows: under setting [1], -3% (inactive); under setting [2], 94% (active); (at 50.0 µM) 98.7% (active).

As to `Cc1cc(N=NC(N)=S)c2ccccc2c1O`, the growth inhibition was 4% (inactive) under setting [1], 22% (inactive) under setting [2] and 76.2% (active) (at 50.0 µM).

For `O=[N+]([O-])/C(C(Cl)=C(Cl)Cl)=C(/Sc1ccccc1)N1CCCCC1`, the growth inhibition runs as follows: under setting [1], -3% (inactive); under setting [2], 97% (active); (at 50.0 µM) 84.9% (active).

Consider `COc1ccc2c(c1)CCc1c(-c3noc4c3CCc3cc(OC)ccc3-4)noc1-2`, for which the growth inhibition reads like this: under setting [1], -7% (inactive); under setting [2], -15% (inactive); (at 50.0 µM) 9.65% (inactive).

`COc1c2c(c(C)c3ccc4ccccc4c13)CCN=C2`: the growth inhibition under setting [1] was -11% (inactive), the growth inhibition under setting [2] is 93% (active) and the growth inhibition (at 50.0 µM) was 80.2% (active).

For the compound `O/N=C\c1ccc(-c2ccccc2)cc1`, the growth inhibition runs as follows: under setting [1], -17% (inactive); under setting [2], 87% (active); (at 50.0 µM) 74% (active).

In the case of `CC(=O)OC1=Cc2ccccc2C(c2ccccc2)c2ccccc21` (configuration not stated), the growth inhibition is -10% (inactive) under setting [1], 29% (inactive) under setting [2] and 14.3% (inactive) (at 50.0 µM).

As to `CSC(=S)n1nc(-c2cccs2)c(N=Nc2ccccc2)c1C(F)(F)F`, the growth inhibition was 5% (inactive) under setting [1], 97% (active) under setting [2] and 93% (active) (at 50.0 µM).

Consider `Cc1cc(S(=O)(=O)Nc2nc(N)nc(N(C)C)n2)c(SC(C(=O)O)c2ccccc2)cc1Cl` (configuration not stated), for which the growth inhibition by setting is: under setting [1], -11% (inactive); under setting [2], -4% (inactive); (at 50.0 µM) -8.65% (inactive).
